Test results reported in PubChem BioAssay (EPA / NIEHS).
Results filed as inconclusive are left out. The source made the active and inactive calls. How the source made its calls, unless noted: active means hit-call score of the fitted dose curve at least 0.9, where 1 is the maximum; inconclusive means response in the unintended direction; inactive means score below 0.9.

Legend:
[1] = TOX21_p53_BLA_p2_viability: Viability Assessment in the Tox21 HCT-116 p53 Agonism Beta-lactamase Assay, Phase 2 (AID 2283591);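 further: compound exposure lasted 16 h at 37 °C; actives lower the ATP signal meaning cytotoxicity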
Summary of the method: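 Cytotoxicity readout: CellTiter-Glo ATP luminescence, 30 min at room temperature, after the beta-lactamase read. Cells were HCT116 exposed 16 h at 37C to compounds pin-transferred at 217-fold dilution from DMSO stocks.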

[2] = biological target: Cellular tumor antigen p53 (Homo sapiens) (UniProt P04637); experiment: TOX21_p53_BLA_p2_ratio: Tox21 HCT-116 p53 Agonism Beta-lactamase Assay, Ratio, Phase 2 (AID 2283592)
Chain of Cellular tumor antigen p53 (Homo sapiens) (P04637 whole entry, looked up): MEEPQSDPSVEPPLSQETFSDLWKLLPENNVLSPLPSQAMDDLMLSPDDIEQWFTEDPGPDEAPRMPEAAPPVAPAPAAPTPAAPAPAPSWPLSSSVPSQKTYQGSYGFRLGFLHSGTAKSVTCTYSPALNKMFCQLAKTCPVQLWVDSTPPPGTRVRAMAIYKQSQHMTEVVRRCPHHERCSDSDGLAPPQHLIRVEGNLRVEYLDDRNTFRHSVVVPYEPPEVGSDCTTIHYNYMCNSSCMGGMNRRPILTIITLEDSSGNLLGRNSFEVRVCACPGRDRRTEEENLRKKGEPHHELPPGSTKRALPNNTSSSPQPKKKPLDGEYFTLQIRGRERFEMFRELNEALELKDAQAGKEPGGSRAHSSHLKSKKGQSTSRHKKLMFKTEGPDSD
Summary of the method: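 Cleaved-to-uncleaved substrate ratio (460 vs 530 nm) measured in HCT116 cells with an inducible beta-lactamase reporter linked to p53 activity. Compounds incubated 16 h at 37C before 2 h room-temperature CCF4-AM loading.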

[3] = TOX21_p53_BLA_p3_viability: Viability Assessment in the Tox21 HCT-116 p53 Agonism Beta-lactamase Assay, Phase 3 (AID 2283593);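 further: cells exposed to compound for 16 h before reading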
Summary of the method: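 Cellular ATP was quantified by CellTiter-Glo luminescence, read after 30 min at room temperature. Beforehand, HCT116 cells (4000/well) received compound 5 h post-seeding, 217-fold diluted from DMSO, then incubated 16 h at 37C.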

[4] = TOX21_p53_BLA_p4_viability: Viability Assessment in the Tox21 HCT-116 p53 Agonism Beta-lactamase Assay, Phase 4 (AID 2283597);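 further: hits lower the luminescence signal meaning cytotoxicity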
Summary of the method: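 Viability is taken as cellular ATP: after 16 h compound exposure of HCT116 cells and a 2 h room-temperature CCF4-AM substrate step, CellTiter-Glo reagent is added and luminescence is measured 30 min later.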

[5] = biological target: Cellular tumor antigen p53 (Homo sapiens) (UniProt P04637); experiment: TOX21_p53_BLA_p5_ratio: Tox21 HCT-116 p53 Agonism Beta-lactamase Assay, Ratio, Phase 5 (AID 2283599)
Summary of the method: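 Beta-lactamase reporter ratio (blue 460 nm over green 530 nm, 405 nm excitation) after 2 h CCF4-AM loading, in HCT-116 cells exposed 16 h at 37 C to compounds pinned at 217-fold dilution. Increases relative to DMSO baseline scored.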

[6] = biological target: Cellular tumor antigen p53 (Homo sapiens) (UniProt P04637); experiment: TOX21_p53_BLA_p4_ratio: Tox21 HCT-116 p53 Agonism Beta-lactamase Assay, Ratio, Phase 4 (AID 2283601)
Summary of the method: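 Signal is the blue/green (460nm/530nm) ratio of cleaved versus uncleaved CCF4-AM substrate, read after 2 h substrate loading. Cells were HCT116 carrying the p53-responsive beta-lactamase reporter, dosed 16 h at 37C, 5% CO2; CellTiter-Glo measured in parallel.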

[7] = CCTE_Harrill_HTTr_Viability_MCF7: CCTE's 6-hour Cell Viability Assessment for the High-Throughput Transcriptomics (HTTr) Platform, in MCF-7 cells cultured in DMEM + 10% fetal bovine serum, Harrill Lab (AID 2284010; active means hit-call score of the fitted dose curve at least 0.9, where 1 is the maximum; inactive means score below 0.9)
Summary of the method: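 Eight-point concentration series, six-hour exposure. Propidium iodide exclusion imaged to assess membrane integrity as a cytotoxicity readout; bidirectional fitting was done with DMSO as negative control and activity baseline.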

[8] = CCTE_Harrill_HTTr_Apoptosis_MCF7: CCTE's 6-hour Apoptosis Assessment for the High-Throughput Transcriptomics (HTTr) Platform, in MCF-7 cells cultured in DMEM + 10% fetal bovine serum, Harrill Lab (AID 2284011; active means hit-call score of the fitted dose curve at least 0.9, where 1 is the maximum; inactive means score below 0.9)
Summary of the method: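 Cells are dosed with test chemicals at eight concentrations and imaged 6 hours later for caspase-3/7 activity using a green fluorogenic detection reagent. Activity is fitted in both directions against DMSO controls.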

[9] = TOX21_p53_BLA_p5_viability: Viability Assessment in the Tox21 HCT-116 p53 Agonism Beta-lactamase Assay, Phase 5 (AID 2283600)
Summary of the method: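 Viability is taken from cellular ATP content, measured by luciferase luminescence in the same wells after the beta-lactamase ratio read. Cells are seeded at 4000 per well and exposed to DMSO-dissolved compounds, diluted 217-fold, for 16 h.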

Measured: outcome

II
not listed: [9]
inactive: all other assays above

CCCCCCC#N
not listed: [7] | [8]
inactive: all other assays above

Cc1nc2ccccc2c(=O)n1-c1ccccc1Cl
inactive: [1] | [2] | [3] | [4] | [9]
